Laboratory results published in PubChem BioAssay (NCATS).
Inconclusive results are not listed. Where a call stands in place of a potency, no number is given. Calls of active or inactive are those of the source. The call rests on the fitted dose curve; in most records, active means well fitted curve in the direction sought with a large enough effect; inconclusive means small, poorly fitted or top-dose-only effect, or another doubt; inactive means no such curve, though single readings can be large; an effect the other way counts as inactive or inconclusive.

Target: Glutaminase kidney isoform, mitochondrial (Homo sapiens) (UniProt O94925)
Test: qHTS for Inhibitors of Glutaminase (GLS): LOPAC Validation (AID 624146); further: nearly all actives have a fitted effect of over 60% in size
Details: glutaminase enzyme activity inhibition; series mostly up to 46.1 µM
Method in brief: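 Read-out is an Amplex red fluorescence increase coupled through glutamate oxidase and HRP, measured before and after 30 min room-temperature incubation. hKGA is in 45 mM KH2PO4 (pH 8.2) with 0.02% Tween-20; glutamine added as 1mM solution.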
Potency means the concentration at half of the fitted maximal effect.

Glutaminase kidney isoform, mitochondrial (Homo sapiens), sequence (O94925 whole entry, looked up, canonical isoform): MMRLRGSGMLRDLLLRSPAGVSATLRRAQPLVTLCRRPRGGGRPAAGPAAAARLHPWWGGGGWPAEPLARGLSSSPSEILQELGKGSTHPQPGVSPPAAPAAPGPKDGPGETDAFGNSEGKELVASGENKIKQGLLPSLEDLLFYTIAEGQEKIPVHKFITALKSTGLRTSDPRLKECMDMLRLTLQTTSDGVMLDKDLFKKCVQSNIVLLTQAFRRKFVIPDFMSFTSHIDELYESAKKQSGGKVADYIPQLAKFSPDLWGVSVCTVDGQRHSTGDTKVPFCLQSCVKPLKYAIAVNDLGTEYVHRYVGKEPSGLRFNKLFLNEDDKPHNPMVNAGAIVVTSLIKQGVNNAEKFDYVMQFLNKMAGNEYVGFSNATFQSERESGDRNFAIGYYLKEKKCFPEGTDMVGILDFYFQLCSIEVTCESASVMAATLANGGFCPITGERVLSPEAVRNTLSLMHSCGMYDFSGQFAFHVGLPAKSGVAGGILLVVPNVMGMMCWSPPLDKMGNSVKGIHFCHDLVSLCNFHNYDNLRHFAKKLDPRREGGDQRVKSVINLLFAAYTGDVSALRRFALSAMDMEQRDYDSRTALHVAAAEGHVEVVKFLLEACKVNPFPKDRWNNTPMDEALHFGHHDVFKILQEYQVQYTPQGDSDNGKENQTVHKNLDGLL

Row | Compound | Potency
1 | CCC1C(=O)OCC1Cc1cncn1C (stereo not given) | inactive
2 | Clc1ccc(N2CCN(Cc3c[nH]c4ncccc34)CC2)cc1 | inactive
3 | COc1ccc(/C=C/C(=O)Nc2ccccc2C(=O)O)cc1OC | inactive
4 | Cc1ccccc1CNc1ncnc2c1ncn2C1OC(CO)C(O)C1O (stereo not given) | inactive
5 | NC[C@H]1O[C@@H](n2cnc3c(N)ncnc32)[C@H](O)[C@@H]1O | inactive
6 | N=c1ccn2c(n1)O[C@H]1[C@H](O)[C@@H](CO)O[C@H]12 | inactive
7 | CN(C)c1ccc(/C=C2\C(=O)Nc3ccccc32)cc1 | inactive
8 | CC[C@@H](C)[C@H]1O[C@]2(CC[C@H]1C)C[C@@H]1C[C@@H](CC=C(C)[C@@H](O[C@H]3C[C@H](OC)[C@@H](O[C@H]4C[C@H](OC)[C@@H](O)[C@H](C)O4)[C@H](C)O3)[C@@H](C)C=CC=C3CO[C@@H]4[C@H](O)C(C)=C[C@@H](C(=O)O1)[C@]34O)O2 | inactive
9 | Oc1cc(O)cc(/C=C/c2ccc(O)c(O)c2)c1 | 2 µM (active)
10 | O=C(O)/C=C/C(O)c1ccc(Cl)cc1 (stereo not given) | inactive
11 | C#C[C@]1(O)CC[C@H]2[C@@H]3CCC4=Cc5oncc5CC4(C)[C@H]3CCC21C (stereo not given in full) | inactive

System: not listed separately
Test: qHTS of Trypanosoma Brucei Inhibitors: LOPAC Validation (AID 624147)
Details: purified enzyme assay, luminescence, 45 min; series mostly up to 57.5 µM
Method in brief: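 Luminescent Kinase-Glo Plus end-point after 45 min room-temperature reaction of T. brucei pyruvate kinase started with 130 uM ADP (final). Buffer TEA 50 mM pH 7.2 with KCl, MgCl2, BSA, Tween-20; titration-based qHTS with fitted concentration-effect curves.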

Row | Compound | Potency
12 | Clc1ccc(N2CCN(Cc3c[nH]c4ncccc34)CC2)cc1 | inactive
13 | Cc1ccccc1CNc1ncnc2c1ncn2C1OC(CO)C(O)C1O (stereo not given) | inactive
14 | NC[C@H]1O[C@@H](n2cnc3c(N)ncnc32)[C@H](O)[C@@H]1O | inactive
15 | N=c1ccn2c(n1)O[C@H]1[C@H](O)[C@@H](CO)O[C@H]12 | inactive
16 | CN(C)c1ccc(/C=C2\C(=O)Nc3ccccc32)cc1 | inactive
17 | CC[C@@H](C)[C@H]1O[C@]2(CC[C@H]1C)C[C@@H]1C[C@@H](CC=C(C)[C@@H](O[C@H]3C[C@H](OC)[C@@H](O[C@H]4C[C@H](OC)[C@@H](O)[C@H](C)O4)[C@H](C)O3)[C@@H](C)C=CC=C3CO[C@@H]4[C@H](O)C(C)=C[C@@H](C(=O)O1)[C@]34O)O2 | inactive
18 | Oc1cc(O)cc(/C=C/c2ccc(O)c(O)c2)c1 | 13.5 µM (active)
19 | O=C(O)/C=C/C(O)c1ccc(Cl)cc1 (stereo not given) | inactive
20 | C#C[C@]1(O)CC[C@H]2[C@@H]3CCC4=Cc5oncc5CC4(C)[C@H]3CCC21C (stereo not given in full) | inactive
